The values that follow come from PubChem BioAssay (NCATS).

Results filed as inconclusive are left out. Values without a mark were called inactive. Calls follow the shape of the full dose curve.
% is scaled to controls: 0 for no effect and ±100 for the full control effect.

A short description of the test: Validation screen for inhibitors of Lassa infection (AID 463096). Conditions: Lassa virus infection, cell-based; series mostly up to 46.1 µM; activity change, negative = inhibition: at the top concentration.
`CCCNC(C)C(=O)Nc1ccccc1C` (configuration not stated): the “activity change, negative = inhibition” value is -7.81%. In the case of `CN(C)C(=O)Oc1ccc[n+](C)c1`, the “activity change, negative = inhibition” value was -3.52%. Turning to `CC(C)NNC(=O)c1ccncc1`, the “activity change, negative = inhibition” value was 24.9%. As for `FC(F)(F)c1ccccc1-n1ccnc1`, the “activity change, negative = inhibition” value was 13.4%. Under `CCN(Cc1ccncc1)C(=O)C(CO)c1ccccc1` (configuration not stated) stands 12.9%; under `Cc1cnc(NC(=O)C2=C(O)c3ccccc3S(=O)(=O)N2C)s1`, -6.34%; under `NCCCNCCSP(=O)(O)O`, 25.6%. For `Cc1ccc(Cl)c(Nc2ccccc2C(=O)O)c1Cl` the value was 6.77%; for `O=C1NCC2(CCN(CCc3ccccc3)CC2)O1`, 13.4%.

For the compound `CCOC(=O)C1=C(C)NC(C)=C(C(=O)OC)C1c1cccc([N+](=O)[O-])c1` (configuration not stated), the “activity change, negative = inhibition” value is -19.7%. For `COc1ccc(C2CNC(=O)C2)cc1OC1CCCC1` (configuration not stated), the “activity change, negative = inhibition” value was -12.8%.

As for `Clc1cccc(Cl)c1NC1=NCCN1`, the “activity change, negative = inhibition” value is 34.1%.

In the case of `CCN(CC)CC#CCOC(=O)C(O)(c1ccccc1)C1CCCCC1` (configuration not stated), the “activity change, negative = inhibition” value is -15.2%. Regarding `O=c1[nH]cnc2[nH]ncc12`, the “activity change, negative = inhibition” value was -5.38%. Turning to `CC[N+](CC)(CC)CCOc1cccc(OCC[N+](CC)(CC)CC)c1OCC[N+](CC)(CC)CC`, the “activity change, negative = inhibition” value was 27.1%. For `Cc1nc2c([nH]1)c(=O)n(C)c(=O)n2Cc1ccco1` the value was -20.7%; for `CC(=O)c1ccc(S(=O)(=O)NC(=O)NC2CCCCC2)cc1`, -1.63%. In the case of `CC(CCc1ccc(O)cc1)NCCc1ccc(O)c(O)c1` (configuration not stated), the “activity change, negative = inhibition” value is -20.3%.

Turning to `C[C@]12CCC(=O)C=C1CC[C@@H]1[C@@H]2[C@@H](O)C[C@@]2(C)[C@H]1CC[C@]2(O)C(=O)COC(=O)CCC(=O)O`, the “activity change, negative = inhibition” value was -1.05%. Under `CC(C)C(=O)c1c(C(C)C)nn2ccccc12` stands 5.98%; under `NC1CCN(c2cccc(Cl)n2)CC1`, 0.92%.

Turning to `NC/C=C/C(=O)O`, the “activity change, negative = inhibition” value was 1.59%. Under `CO/N=C(\C(=O)N[C@@H]1C(=O)N2C(C(=O)O)=C(COC(C)=O)CS[C@H]12)c1csc(N)n1` (stereo in doubt) stands 2.58%. Take `CN(C)CCOC(=O)COc1ccc(Cl)cc1`: the “activity change, negative = inhibition” value is -4.64%. Consider `Cc1nnc(SCC2=C(C(=O)O)N3C(=O)[C@@H](NC(=O)Cn4cnnn4)[C@H]3SC2)s1`, for which the “activity change, negative = inhibition” value is 6.43%. For `CO[C@@]1(NC(=O)CSCC#N)C(=O)N2C(C(=O)O)=C(CSc3nnnn3C)CS[C@@H]21` the value was -12.7%; for `Nc1cc(=O)[nH]c(N)n1`, 10.9%. As to `O=C(NCC1CCCCN1)c1cc(OCC(F)(F)F)ccc1OCC(F)(F)F` (configuration not stated), the “activity change, negative = inhibition” value is 0.275%.

With `COC(=O)[C@@H]1[C@H]2C[C@H]3c4[nH]c5ccccc5c4CCN3C[C@@H]2CC[C@@H]1O`, the “activity change, negative = inhibition” value was 40.8%. Under `CCCCCCCCCCCCCCCC(=O)NCCO` stands 8.36%. Under `CNC[C@H](O)c1cccc(O)c1` stands 4.72%. Under `Cc1scc2c1N(C(=O)CN1CCN(C)CC1)c1ccccc1NC2=O` stands -7.72%; under `CNCC(O)c1ccc(O)c(O)c1` (configuration not stated), 2.72%.

As for `COCCOC(=O)C1=C(C)NC(C)=C(C(=O)OC(C)C)C1c1cccc([N+](=O)[O-])c1` (configuration not stated), the “activity change, negative = inhibition” value is -20.6%. Take `CC(C)(Oc1ccc(C2CC2(Cl)Cl)cc1)C(=O)O` (configuration not stated): the “activity change, negative = inhibition” value was -5.88%.

With `CCN1CCC[C@H]1CNC(=O)c1c(O)c(Cl)cc(Cl)c1OC`, the “activity change, negative = inhibition” value is 15.8%. `Nc1ccc(S(=O)(=O)Nc2ccnn2-c2ccccc2)cc1`: the “activity change, negative = inhibition” value was -1.32%.
